Growth data for 9 compounds are collected here from PubChem BioAssay (NCI).

The panel holds about 83,000 compounds, 20% with a hit somewhere; the sample as a whole holds those more often.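 How to read the values: 0–100, growth inhibition (40 = 60% inhibited); 0, no net growth; -100 to 0, cell death (-40 = 40% of starting cells died; -100 = all dead).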 Values without a mark were called inactive. Calls of active or inactive are those of the source. How the source made its calls: active means growth percent below 10; inactive means the rest.

Among the test systems are SR leukemia; OVCAR-8 ovarian; OVCAR-5 ovarian; OVCAR-4 ovarian; SK-OV-3 ovarian; IGROV1 ovarian; OVCAR-3 ovarian; HS 578T breast; NCI/ADR-RES ovarian; T-47D breast; BT-549 breast; MDA-MB-435 melanoma; SW-620 colon; MCF7 breast; HCT-116 colon; HCC-2998 colon; KM12 colon.
Common to all, as to assay: NCI-60 one-dose screen, 48 h (100 = growth as untreated, 0 = no growth, -100 = all killed)
Common to all, as to details: 10 µM unless noted

Regarding `Fc1cc(-c2cnc3nonc3n2)c(Cl)cc1Cl`, the growth was 86.5% in the assay with SR leukemia; 97.3% in the assay on OVCAR-8 ovarian; 88.6% in the assay on OVCAR-5 ovarian; 59.6% in the assay on OVCAR-4 ovarian; 98.5% in the assay on SK-OV-3 ovarian; 77% with IGROV1 ovarian. Besides, the growth in the assay with OVCAR-3 ovarian was 10.3%; in the assay with HS 578T breast, 111%; in the assay with NCI/ADR-RES ovarian, 102%; in the assay on T-47D breast, 63.2%; in the assay with BT-549 breast it was 99.7%; in the assay with MDA-MB-435 melanoma it was 90.1%. In addition, the growth in the assay with SW-620 colon was 38.7%; with MCF7 breast it was 69.7%; in the assay on HCT-116 colon, 7.65% (active); in the assay on HCC-2998 colon, 103%; with KM12 colon, 88.2%.
Take `NC(=S)N1N=C(c2ccc(Cl)cc2)CC1c1cc2ccccc2[nH]c1=O` (centres undefined): the growth in the assay with SR leukemia is 82.4%; with OVCAR-8 ovarian, 111%; in the assay with OVCAR-5 ovarian, 108%; in the assay on OVCAR-4 ovarian, 100%; with SK-OV-3 ovarian, 104%; with IGROV1 ovarian, 101%. The growth with OVCAR-3 ovarian is 119%; with HS 578T breast, 112%; in the assay on NCI/ADR-RES ovarian it was 108%; with T-47D breast, 89.2%; in the assay with BT-549 breast, 102%; in the assay on MDA-MB-435 melanoma, 104%. Besides, the growth in the assay on SW-620 colon is 108%; in the assay on MCF7 breast, 95.5%; in the assay on HCT-116 colon, 103%; with HCC-2998 colon it was 111%; in the assay on KM12 colon it was 114%.
As to `C=CCOC(=O)C1=C(C)NC2=C(C(=O)CCC2)C1c1ccc(F)cc1` (centres undefined), the growth in the assay on SR leukemia was 92.2%; with OVCAR-8 ovarian it was 97%; with OVCAR-5 ovarian, 98%; in the assay with OVCAR-4 ovarian, 98.7%; with SK-OV-3 ovarian, 86.6%; in the assay on IGROV1 ovarian, 99.2%. Further, the growth in the assay with OVCAR-3 ovarian is 109%; in the assay with HS 578T breast, 88.4%; in the assay on NCI/ADR-RES ovarian it was 101%; in the assay on T-47D breast, 89.4%; in the assay on BT-549 breast it was 99.4%; with MDA-MB-435 melanoma it was 101%. In addition, the growth in the assay with SW-620 colon is 94.4%; in the assay with MCF7 breast, 95.6%; in the assay on HCT-116 colon, 92.3%; in the assay on HCC-2998 colon, 104%; with KM12 colon, 93.8%.
As to `O=c1c2cc(Br)cc(Br)c2nc(-c2ccc(Cl)cc2)n1/N=C/c1cccc(F)c1`, the growth was 62.7% in the assay with SR leukemia; 29.4% with OVCAR-8 ovarian; 61% in the assay with OVCAR-5 ovarian; -11% (active) with OVCAR-4 ovarian; 52% with SK-OV-3 ovarian; 33.1% in the assay on IGROV1 ovarian. The growth was 49.8% in the assay on OVCAR-3 ovarian; 35.2% with HS 578T breast; 40.3% in the assay with NCI/ADR-RES ovarian; 48.8% in the assay on T-47D breast; 74.4% with BT-549 breast; 78.8% with MDA-MB-435 melanoma. The growth in the assay on SW-620 colon was 74.7%; with HCT-116 colon, 18.5%; in the assay with HCC-2998 colon, 84%; with KM12 colon, 70.2%.
In the case of `CN1C(=O)N(C)C2C1NN=c1s/c(=C\c3ccc(C(F)(F)F)cc3)c(=O)n12` (centres undefined), the growth in the assay on SR leukemia was 16.8%; in the assay with OVCAR-8 ovarian, 29.1%; with OVCAR-5 ovarian it was 49.3%; in the assay with OVCAR-4 ovarian, 63.8%; in the assay with SK-OV-3 ovarian it was 32.1%; in the assay with IGROV1 ovarian it was 46.4%. The growth was 3.49% (active) in the assay on OVCAR-3 ovarian; 18.5% in the assay on HS 578T breast; 15.4% in the assay with NCI/ADR-RES ovarian; 24.6% in the assay with T-47D breast; 50.4% in the assay on BT-549 breast; -52.1% (active) with MDA-MB-435 melanoma. The growth in the assay with SW-620 colon is 19.1%; with HCT-116 colon, 26.9%; in the assay on HCC-2998 colon it was 54.9%; with KM12 colon it was 16.3%.
With `OC(CCCCCCCCC(O)CN1CCc2ccccc2C1)CN1CCc2ccccc2C1` (centres undefined), the growth is 104% with SR leukemia; 104% with OVCAR-8 ovarian; 102% in the assay on OVCAR-5 ovarian; 96.2% in the assay with OVCAR-4 ovarian; 105% in the assay on SK-OV-3 ovarian; 95.1% in the assay on IGROV1 ovarian. Moreover, the growth in the assay with OVCAR-3 ovarian was 107%; with HS 578T breast it was 108%; in the assay on NCI/ADR-RES ovarian, 98.1%; in the assay with T-47D breast, 99.6%; with BT-549 breast, 101%; in the assay on MDA-MB-435 melanoma, 99.8%. Further, the growth in the assay with SW-620 colon was 104%; in the assay on MCF7 breast it was 95.9%; in the assay with HCT-116 colon it was 98%; with HCC-2998 colon it was 102%; in the assay on KM12 colon it was 106%.
Turning to `CCCCCCCCCCCCCC1=NC(C)(C)CN1C(C)C`, the growth is -46.5% (active) in the assay on SR leukemia; -12.4% (active) in the assay with OVCAR-8 ovarian; 39.7% in the assay with OVCAR-5 ovarian; 7.76% (active) in the assay with OVCAR-4 ovarian; -2.05% (active) in the assay with SK-OV-3 ovarian; -30.4% (active) in the assay with IGROV1 ovarian. Moreover, the growth with OVCAR-3 ovarian was -56.3% (active); in the assay on HS 578T breast it was -28.1% (active); in the assay on NCI/ADR-RES ovarian it was -12.4% (active); in the assay with T-47D breast, -22.3% (active); in the assay on BT-549 breast, 22.8%; in the assay with MDA-MB-435 melanoma, -57.3% (active). The growth in the assay on SW-620 colon was -67.2% (active); in the assay on HCT-116 colon, -72.6% (active); in the assay with HCC-2998 colon, -90.6% (active); in the assay with KM12 colon, -75.5% (active).
With `COc1cc(-c2nn(C(=O)NCCN3CCN(C)CC3)cc2-c2ccncc2)ccc1Cl`, the growth with SR leukemia is 77.5%; with OVCAR-8 ovarian, 24.5%; with OVCAR-5 ovarian, 84.6%; with OVCAR-4 ovarian, 78%; in the assay with SK-OV-3 ovarian, 55.1%; in the assay on IGROV1 ovarian it was 75%. Besides, the growth is 97.2% in the assay on OVCAR-3 ovarian; 76.9% with HS 578T breast; 82.4% with NCI/ADR-RES ovarian; 62.2% in the assay on T-47D breast; 88.1% in the assay with BT-549 breast; 80.4% in the assay on MDA-MB-435 melanoma. The growth in the assay with SW-620 colon is 111%; in the assay with HCT-116 colon, 76.9%; in the assay on HCC-2998 colon, 93.7%; in the assay on KM12 colon, 96.4%.
On to `N/N=C(\C(=N\N)c1ccccc1)c1ccccc1`, for which the growth in the assay with SR leukemia is 77.2%; with OVCAR-8 ovarian, 104%; with OVCAR-5 ovarian, 102%; in the assay with OVCAR-4 ovarian it was 77.3%; in the assay on SK-OV-3 ovarian it was 99.4%; in the assay with IGROV1 ovarian, 96.8%. Further, the growth was 112% in the assay on OVCAR-3 ovarian; 108% with HS 578T breast; 102% in the assay with NCI/ADR-RES ovarian; 93% with T-47D breast; 88% in the assay with BT-549 breast; 103% with MDA-MB-435 melanoma. For the same compound, the growth with SW-620 colon was 101%; in the assay with MCF7 breast, 90%; in the assay on HCT-116 colon, 101%; in the assay on HCC-2998 colon, 99.8%; in the assay on KM12 colon, 105%.
